SMILES strings stand for the structures.

This test is described as follows: probe aEGFR binding to arrayed compounds – biochemical, biotinylated probe, 635/667 nm fluorescence, primary screen (AID 1097).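 Further: probe is a biotinylated anti-EGFR antibody binding compounds printed on slides; score combines fluorescence near 667 nm and signal to noise of each spot.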 To be noted: small-molecule microarray, higher = more signal.
Consider `COc1ccc([Si](C)(C)[C@H]2[C@H](CCO)O[C@@]3(C(=O)N(Cc4cccc(N5C(=O)COc6ccccc65)c4)c4ccccc43)[C@@H]2C)cc1`, for which the composite z-score is -0.148.

`CCCCCCc1nc(C2CC2)cc2c1[Si](C(C)C)(C(C)C)OC2`: the composite z-score is -0.228.

Compound `C=CCNC(=O)[C@@H]1[C@H]2C(=O)O[C@H](c3ccccc3)[C@H](c3ccccc3)N2[C@H](c2ccc(O)cc2)[C@@]12C(=O)N(C(=O)OCCOC)c1ccc(C#CC3(O)CCCCCC3)cc12` yielded a composite z-score of -0.305.

Take `CC(CO)N1C(=O)[C@@H]2[C@H]3C(=O)OCC=C[C@H]3OC23C=CCN(Cc2ccccc2)C(=O)[C@@H]13` (some centres not stated): the composite z-score is -0.206.

In turn, `[N-]=[N+]=NCc1ccccc1C[C@@]1(C(=O)NCc2ccccc2)N=C(c2ccc(OCCCO)cc2)O[C@@H]1c1ccccc1N=[N+]=[N-]` showed a composite z-score of -0.0831.

`C=CCN1Cc2ccccc2[C@H]2OC(c3ccc(OCCCO)cc3)=N[C@@]2(CC=C)C1=O` came in with a composite z-score of 0.168.

As for `Cc1cc(C)cc(N2C(=O)CSC2c2cccc([N+](=O)[O-])c2)c1` (configuration not stated), the composite z-score worked out at 0.213.

As to `CCOc1cc(C(O)C2C=CC3C(=O)N(C)C(=O)C3N2Nc2ccccc2)ccc1O` (configuration not stated), the composite z-score was found to be 0.0439.

`[N-]=[N+]=Nc1ccccc1C[C@]1(C(N)=O)N=C(c2ccc(OCCCO)cc2)O[C@H]1c1ccccc1N=[N+]=[N-]` showed a composite z-score of 0.701.

Consider `NC(=O)NCC#Cc1ccc2c(c1)[C@]1(C(=O)N2)[C@H](C(=O)O)[C@H]2C(=O)O[C@H](c3ccccc3)[C@H](c3ccccc3)N2[C@@H]1c1ccc(OCCO)cc1`, for which the composite z-score is -0.181.

For the compound `CCCCCCc1nc(C2CC2)cc2c1[Si](C(C)C)(C(C)C)O[C@H]2c1ccccc1`, the composite z-score was 0.0122.

For the compound `COc1cc2c(cc1OC)CN(C(=O)[C@@H]1[C@H]3C(=O)O[C@H](c4ccccc4)[C@H](c4ccccc4)N3[C@H](c3ccc(OCCO)cc3)[C@@]13C(=O)Nc1ccc(C#CC4(O)CCCCCC4)cc13)CC2`, the composite z-score was -0.244.

`O=C1C[C@@](C(=O)NCCN2CCOCC2)(c2ccc([N+](=O)[O-])cc2)[C@@H](c2ccc(CO)cc2I)N1C1CCCCC1` registered a composite z-score of -0.0963.

In the case of `COC(=O)[C@@]1(Cc2ccc(F)cc2)[C@H]2c3cc(C(=O)N4CCCC4)n(CCc4ccc(O)c(O)c4)c3C[C@H]2CN1C(=O)c1ccccc1`, the composite z-score came to 0.978.

The compound `CC(C)N1C(=O)C[C@@](C(=O)NCCCN(C)C)(c2ccc([N+](=O)[O-])cc2)[C@H]1c1ccc(CO)cc1` had a composite z-score of -0.124.

Turning to `COC(=O)C1=CC(CCCO)=CC(C2CC2)N(C)C=C1C(=O)OC` (configuration not stated), the composite z-score is -0.43.

In turn, `COC(=O)c1c(CC[C@@H](CO)NC(=O)N2CCC[C@H]2Cn2cc(Cc3ccccc3)nn2)oc(C(C)=O)c1C(=O)OC` had a composite z-score of -0.111.

For `O=C(N1CCCCC1)[C@@]1(CCS(=O)(=O)c2ccccc2)COC(c2ccc(OCCCO)cc2)=N1`, the composite z-score turned out to be 0.219.

`CC1=C[C@@]2(CO)C(=O)[C@]3(CO3)[C@@H]1[C@H]1[C@]2(C)C=C(CO)C(=O)[C@]12CO2` returned a composite z-score of -0.276.

As to `CCCNC(=O)[C@@]1(c2ccc([N+](=O)[O-])cc2)CC(=O)N(C2CCCCC2)[C@@H]1c1ccc(CO)cc1`, the composite z-score was -0.0729.

In the case of `NC(=O)NCC#Cc1ccc2c(c1)[C@]1(C(=O)N2)[C@H](C(=O)NC[C@H](O)c2ccccc2)[C@H]2C(=O)O[C@H](c3ccccc3)[C@H](c3ccccc3)N2[C@@H]1c1ccc(OCCO)cc1`, the composite z-score is -0.0078.

Regarding `O=C1NC(=O)C2C1C=CC(C(O)CCc1ccccc1)N2Nc1ccc(Cl)cc1Cl` (configuration not stated), the composite z-score is 0.0122.

The compound `CCCCC=C[C@@H](NC(=O)c1ccc(-c2ccccc2)cc1)c1ccccc1` had a composite z-score of -0.094.

On to `COc1ccc([Si](C)(C)[C@@H]2[C@@H](CC(=O)N(CCO)Cc3ccccc3)O[C@]3(C(=O)N(Cc4cccc(N5CCOC5=O)c4)c4ccccc43)[C@H]2C)cc1`, for which the composite z-score was -0.129.

Turning to `CC(C)N1CC=CC23O[C@@H]4C=CCOC(=O)[C@@H]4[C@H]2C(=O)N(CCCO)[C@@H]3C1=O` (some centres not stated), the composite z-score was -0.178.

`C=CCNC(=O)[C@H]1[C@@H]2C(=O)O[C@@H](c3ccccc3)[C@@H](c3ccccc3)N2[C@@H](c2ccc(O)cc2)[C@]12C(=O)N(C(=O)OCCOC)c1ccccc12` showed a composite z-score of 0.0798.

`O=C1OCC=C[C@H]2OC34C=CCN(c5ccc(Cl)cc5)C(=O)[C@H]3N(CCO)C(=O)[C@@H]4[C@@H]12` (some centres not stated) showed a composite z-score of -0.321.

(Values after PubChem BioAssay.)
